Screens deposited in PubChem by National Center for Advancing Translational Sciences (NCATS).
Sampled rows, rich in hits. Any-hit rate of the full collection: about 21%.
Pf growth 96h – Primary qHTS for delayed death inhibitors of the malarial parasite plastid, 96 hour incubation. 320,000 tested, 6.9% active. P. falciparum luciferase reporter growth, 96 h. Potency, µM (highest dose often 28.7 µM), without a hit: at the highest dose activity change, negative = inhibition, hits mostly inhibitors. AID 504834, 2011; active = well fitted inhibition curve with a large enough effect; inconclusive = small, poorly fitted or top-dose-only effect, or another doubt; inactive = no such curve, though single readings can be large or run the other way; also: potency is read from the fitted curve at half-maximal effect; % is scaled to controls: 0 for no effect and ±100 for the full control effect
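Erythrocytes infected with luciferase-expressing P. falciparum were dispensed at 2% hematocrit and 0.05% parasitemia (final), then incubated with compounds 96 hours at 37 C in 5% CO2. Luminescence after detection reagent addition reported growth.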
Shiga toxin inh – A qHTS for Small Molecule Inhibitors of Shiga Toxin; Vero cells, Shiga toxin protein synthesis inhibition reporter; 290,000 tested, 9.2% active; inhibition, % at 38.7 µM; in the data active = inhibition mostly above about 28%, no sharp cut-off; inactive = mostly below about 43%; also: 0% is about no effect
NS1 function inh – qHTS Assay for Inhibitors of Influenza NS1 Protein Function. Potency, µM (highest dose often 46.1 µM), for inactives: top-dose activity, positive = more growth. 270,000 tested, 0.4% active. AID 2326, 2010; also: potency is read from the fitted curve at half-maximal effect; actives are rising curves; nearly all actives have a fitted effect of over 50% in size
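A cell-based growth assay was used: compounds that relieve NS1-induced slow growth of budding yeast raise OD600. Assay medium was yeast nitrogen base with ammonium sulphate and -URA supplement, pH 6.0, with 2% galactose.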
Pf growth 48h – Primary qHTS for delayed death inhibitors of the malarial parasite plastid, 48 hour incubation | AID 504832, 2011 | P. falciparum luciferase growth in erythrocytes, 48 h | 310,000 tested, 5.9% active | Potency, µM (doses to about 28.7 µM), for the others: top-dose activity change, negative = inhibition, usual class: inhibitors; active = well fitted inhibition curve with a large enough effect; inconclusive = small, poorly fitted or top-dose-only effect, or another doubt; inactive = no such curve, though single readings can be large or run the other way; also: potency is read from the fitted curve at half-maximal effect; % is scaled to controls: 0 for no effect and ±100 for the full control effect
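Luciferase-expressing P. falciparum in infected erythrocytes (2% hematocrit, 0.1% parasitemia final) in RPMI 1640/0.5% Albumax were exposed to compound for 48 hours at 37 C, 5% CO2; growth read as luminescence.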
SARS PLP yeast – qHTS of Yeast-based Assay for SARS-CoV PLP; AID 485353, 2010; Potency, µM (highest dose often 32.9 µM), inactives show at the highest dose activity, positive = growth rescue, usual class: activators; 330,000 tested, 0.19% active; S. cerevisiae expressing SARS-CoV PLpro, growth rescue; also: potency is read from the fitted curve at half-maximal effect; 0% is about no effect; nearly all actives have a fitted effect of over 55% in size
CHX counter – Cycloheximide Counterscreen for Small Molecule Inhibitors of Shiga Toxin; max response, %; cell reporter, cycloheximide protein synthesis inhibition counterscreen; AID 2314, 2010; 300,000 tested, 12% active; in the data active = max response mostly above about 13%, no sharp cut-off; inactive = mostly below about 14%; also: read at 38.3 µM for the half of the compounds with a filed dose; 0% is about no effect
Starred values were filed as active, the others as inactive; u = inconclusive; x = no result shown. Unless noted, calls follow the shape of the full dose curve.

SMILES | Pf growth 96h | Shiga toxin inh | NS1 function inh | Pf growth 48h | SARS PLP yeast | CHX counter
O=C(NCc1cccnc1)/C(=C\c1ccc(-c2ccc(Cl)c(Cl)c2)o1)S(=O)(=O)c1ccccc1 | u | -24.4 | u | u | -21.0% | -15.8
Cc1ccc(S(=O)(=O)CCC(=O)N2CCN(c3ccc(Cl)cc3)CC2)cc1 | u | 14.4 | 2.5% | -9.2% | 2.3% | -1.6
Cc1ccc(N2C(=O)CC(N3CCN/C3=C3\CC/C(=C\c4ccccc4)C3=O)C2=O)cc1 (configuration not stated) | 8.7% | -6.6 | x | -18.8% | -0.1% | 3.1
CC1(C)CC(=O)c2c(nn(-c3ccccc3)c2-c2ccncc2)C1 | -12.7% | -7.4 | -3.5% | -24.2% | 2.0% | -3.6
CCCCCCCCNc1ncnc2ccccc12 | 5.22µM* | -1.3 | -153.3% | x | -26.7% | 1.6
COc1ccccc1C1CC(c2ccc(Br)cc2)=NN1C(=O)c1cccnc1 (configuration not stated) | 1.85µM* | 2.6 | -4.7% | 4.15µM* | -53.6% | 2.6
CCN(CC)c1ccc(NC(=O)c2cc3ccccc3o2)c(C)c1 | -19.9% | 58.5* | -5.9% | -3.3% | -2.9% | 25.9*
COc1ccccc1NS(=O)(=O)c1cc(NC(=O)Nc2ccccc2)ccc1N1CCCCC1 | 1.47µM* | 16.7 | u | 2.62µM* | -3.7% | 5.6
Cc1cccc(C(=O)OCC(=O)N2CCCC2=O)c1[N+](=O)[O-] | 30.4% | x | x | 31.8% | 1.7% | x
O=C(Cn1ncc2c(=O)oc3ccccc3c21)NC1CC1 | u | 2.7 | -3.2% | 9.6% | -5.3% | -3.4
CN1C(=O)C(=Cc2ccc(N3CCOCC3)o2)C(=O)N(C)C1=O | -6.2% | -29.7 | 15.9% | 23.9% | -2.4% | 4.1
Cc1cccc(NCCNc2cccc(C)c2)c1 | 56.9% | 25.4 | -40.3% | 3.7% | 4.1% | 18.4*
CCCC(C)NC(=O)Cc1ccccc1 (configuration not stated) | u | 10.2 | 8.3% | u | 0.4% | -0.9
O=C(Nc1ccc(N2CCOCC2)c(Cl)c1)c1ccc2c(c1)OCCO2 | -5.2% | 8.1 | 2.1% | u | -1.2% | -1.7
O=C(Nc1ccnn1C1CCN(Cc2ccc(O)c(Cl)c2)CC1)C1CCCC1 | u | -9.0 | 0.0% | 2.08µM* | 2.0% | 7.9
C=C(C)CNC(=O)c1ccc(OC2CCN(S(=O)(=O)N(C)C)CC2)cc1 | 13.1µM* | 11.3 | -4.4% | 2.4% | -2.0% | 19.6*
CCC(=O)N1CCN(c2ccc(NC(=O)c3cccs3)cc2)CC1 | 13.1µM* | 68.3* | 5.2% | -4.5% | -1.0% | 14.9*
Cc1ccc(S(=O)(=O)NNC2CC(=O)N(c3ccc(Br)cc3)C2=O)cc1 (configuration not stated) | 52.1% | 3.4 | -0.1% | 10.5% | -1.0% | -5.4
CNCCCc1ccccc1 | 162.0% | 22.8 | 17.6% | 14.5% | 1.0% | -3.4
Nc1nc(Cl)nc2ccc(Br)cc12 | 168.1% | 53.1* | 18.5% | 131.6% | 17.9% | 66.8*
COc1ccc(N2C(=O)c3ccccc3NC23CCCCC3)cc1 | 187.1% | 51.9 | -7.3% | 134.1% | 0.0% | 26.0*
CC(C)CC(=O)NC(=S)Nc1ccccn1 | x | 44.1 | -11.6% | 26.1% | u | 26.0*
O=C(Nc1ccc(Cl)cc1)N1CCCC1 | x | 35.6 | -28.6% | 20.4% | -21.7% | 13.9*
OCCC1CN(C2CCSCC2)CCN1C1CCCC1 (configuration not stated) | -12.5% | -7.0 | 3.4% | -4.3% | -0.3% | 0.6
Cc1cccc(C(=O)N[C@H](C(=O)Nc2cc(S(=O)(=O)N3CCCCC3)ccc2C)C(C)C)c1 | u | -5.8 | 0.9% | u | -12.8% | 0.3
Cc1cc(Nc2ccc(Br)cc2)nc(-c2ccccc2O)n1 | -9.9% | 18.3 | -2.7% | 96.5% | -2.3% | 13.7
CCc1ccc(-c2cn(-c3nc(C)cc(C)n3)c(=N)o2)cc1 | 10.4µM* | 46.1 | -17.6% | u | -7.8% | 22.9*
COc1ccc(N2C(=O)c3ccccc3NC2(C)C)cc1 | u | 73.4* | x | 219.1% | -1.0% | 14.9
